HT1080NT lethal = kills 2HG-producing HT-1080-NT fibrosarcoma cells; HT-1080-NT fibrosarcoma viability, CellTiter-Glo ATP luminescence, 48 h; Potency, µM (top dose mostly 46.1 µM), inactives show top-dose activity, negative = less viability, most hits filed as cytotoxic; 360,000 tested, 1.6% active;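 note: NT is the 2HG producing partner of a matched IDH1 knockdown line; potency is the fitted concentration of half-maximal effect; 0% = DMSO-treated cells and -100% = media-only wells without cells; nearly all actives have a fitted effect of over 55% in size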
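HT-1080-NT; 750 cells/well; 5% FBS RPMI; 48 h compound, 37 degrees C; CellTiter-Glo luminescence; curve fitting and curve-class assignment.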
HT1080 IDH1KD tx = toxicity to HT-1080 IDH1 knockdown cells (counter line); HT-1080 IDH1 knockdown viability, ATP luminescence, 48 h; Potency, µM (highest dose often 46.1 µM), for the others: at the highest dose activity, negative = toxicity, hits mostly cytotoxic; 360,000 tested, 2% active;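 note: potency is the fitted concentration of half-maximal effect; 0% = DMSO wells and -100% = cell-free medium wells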
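Using the IDH1-knockdown HT-1080 line run in the same batch and compound series as the NT line, viability after 48 h at 37 °C was determined by CellTiter-Glo luminescence and expressed as % activity.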
IL1B secr inh = inhibitors of inflammasome signaling (IL-1 beta secretion); THP-1 LPS/ATP IL-1B secretion, AlphaLISA, 16 h; hits give low values; activity change, % at 57.5 µM; 360,000 tested, 4.7% active; in the data active = activity change below about -50%; inconclusive = mostly about -30% to -49%
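THP-1 cells pretreated 1 hr with compounds (up to 57.5 uM final), then stimulated with LPS (250 ng/mL final) plus ATP (1.25 mM final); secreted IL-1B measured by AlphaLISA after 16 hr, decreased signal indicating inhibition.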
TDP1 cell CPT = growth inhibition of DT40 Tdp1-/-;hTDP1 cells with camptothecin (screen for TDP1 inhibitors); AID 686979; 420,000 tested, 12% active; Potency, µM (highest dose often 46.2 µM), without a hit: at the top dose activity change, negative = growth inhibition, actives largely listed as inhibitors; chicken DT40 Tdp1-/-;hTDP1 cells + 20 nM CPT, ATP luminescence, 48 h; note: potency is the fitted concentration of half-maximal effect; nearly all actives have a fitted effect of over 55% in size
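Chicken DT40 Tdp1-/- cells complemented with human TDP1, 400 cells/well, exposed to compounds plus 20 nM camptothecin for at least 48 h at 37 C; viability read as ATP content by CellTiter-Glo luminescence.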
DT40 TDP1 no CPT = qHTS for Inhibitors of human tyrosyl-DNA phosphodiesterase 1 (TDP1): qHTS in cells in absence of CPT. DT40 Tdp1-/- hTDP1 cells, no CPT, ATP luminescence, 48 h. Potency, µM (doses to about 46.2 µM), for the others: top-dose activity change, negative = growth inhibition, most hits filed as inhibitors. 420,000 tested, 15% active; note: potency is the fitted concentration of half-maximal effect; nearly all actives have a fitted effect of over 55% in size
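Compound effects on proliferation are scored in DT40 Tdp1-/-;hTDP1 cells in the absence of CPT. ATP levels (CellTiter-Glo luminescence) are recorded after a ≥48 hr, 37 °C incubation.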
Active calls of the source: *; ? = inconclusive; / = no result given; [ ] = another dose, or the depositor's remark. Most compounds without a hit are left out; they make up all but 19% or so of the library. Unless noted, calls come from the whole dose curve; as a rule, active = well fitted curve in the direction sought with a large enough effect; inconclusive = small, poorly fitted or top-dose-only effect, or another doubt; inactive = no such curve, though single readings can be large; an effect the other way counts as inactive or inconclusive. Unless noted, % is set by controls: 0 for no effect and ±100 for the full control effect.

SMILES	HT1080NT lethal	HT1080 IDH1KD tx	IL1B secr inh	TDP1 cell CPT	DT40 TDP1 no CPT
Cc1cccc(C)c1-n1nnnc1C1(C)CCC(=O)N1CCCN1CCOCC1 (centres undefined)	24%	3%	41	-6%	4%
CCOC(=O)/C=c1\s/c(=C\c2ccc3cc(OC)ccc3c2)c(=O)n1CC(=O)NCc1ccc2c(c1)OCO2	12%	9%	7	6.5µM*	9.2µM*
O=C(c1ccc(F)cc1)N1c2nc(-c3ccco3)nn2C2(CCCCC2)[C@@H]2CCCC[C@@H]21	/	/	/	?	23µM*
Cc1ccc(S(=O)(=O)N2CCN(C(=O)c3cc(-c4ccc(Br)cc4)n[nH]3)CC2)c(C)c1	/	/	/	16µM*	12µM*
O=C(Nc1nc(-c2ccc(Cl)s2)cs1)c1ccncc1	1%	-3%	-15	9.2µM*	9.2µM*
Cc1ccc(C(=O)N2CCCCC2C(=O)O)cc1S(=O)(=O)N1CCCCC1 (centres undefined)	-1%	1%	5	19%	-10%
CC1CCCC(C)N1C(=O)COC(=O)c1cccs1 (centres undefined)	0%	1%	10	2%	14%
CCOC(=O)C1(CCCc2ccccc2)CCN(Cc2cnn(C)c2)CC1	-21%	-5%	-12	?	?
CN(C)c1nc(F)c(F)c(S(=O)(=O)c2ccccc2)c1F	-8%	-9%	-3	5%	4%
CC(=O)Nc1cccc(NC(=O)C(=O)NCC(c2ccco2)N2CCc3ccccc3C2)c1 (centres undefined)	-2%	-14%	11	16µM*	23µM*
Nc1ccccc1C(=O)NC(=O)Nc1ccc(Oc2ncc(Br)cn2)c(Cl)c1	?	?	29	0.0052µM*	0.018µM*
Cc1ccccc1NC(=O)Cn1nnc(-c2ccc(N3CCOCC3)cc2)n1	0%	-20%	15	-17%	-13%
O=C(Cc1cccc2ccccc12)NN=Cc1ccc2c(c1)CCC2	-2%	-1%	1	?	21µM*
COC(=O)c1ccc(CNC(=O)COC(=O)c2ccc(N(C)C)cc2)cc1	-16%	-9%	7	?	?
CN(CCOc1ccccc1)C(=O)c1cc(S(=O)(=O)N2CCCCC2)ccc1Cl	-12%	-2%	-65*	?	?
Cn1cc(C(=O)c2cccc(Cl)c2)cc1/C=N\O	-8%	3%	-64*	1%	-19%
COc1cc(C)ccc1OCCCOc1ccccc1Cl	7%	1%	-16	?	?
CCC(C(=O)OCc1csc(CC(=O)Nc2ccccc2C)n1)c1ccccc1 (centres undefined)	-13%	-14%	0	?	?
COc1ccc(-c2n[nH]c(C)c2-c2cscn2)c(O)c1	2%	-2%	-7	-6%	22%
CCc1nccn1CCC(=O)N1CCCC(Nc2ccc(C(C)C)cc2)C1 (centres undefined)	-6%	-5%	-6	?	18µM*
O=C(Cn1nc(Cl)nc1Cl)c1ccc(F)cc1	9%	10%	19	-1%	1%
Cc1ccnc2c1ccc1cccnc12	?	?	-86*	1µM*	0.58µM*
COc1cccc(-c2cnc3c(NC(C)=O)cc(-c4cccc(C(=O)NCCN(C)C)c4)cn23)c1	16µM*	?	-27	?	18µM*
COC(=O)C1(C(=O)OC)C2CCCCC2N(S(=O)(=O)c2ccc(C)cc2)[C@@H]1CC(C)=O (some centres undefined)	-3%	-2%	0	-13%	-6%
Clc1ccc(CN2CCN(c3ncnc4scc(-c5cccs5)c34)CC2)cc1	-19%	-29%	-16	13µM*	16µM*
SMILES	HT1080NT lethal	HT1080 IDH1KD tx	IL1B secr inh	TDP1 cell CPT	DT40 TDP1 no CPT
CC(=O)c1cccc(NC(=O)NCCc2c[nH]c3ccccc23)c1	-6%	-2%	-8	-14%	?
COC(=O)C1=C(C)N(CCc2ccccc2)C(=O)C1(NS(=O)(=O)c1ccc(NC(C)=O)cc1)C(F)(F)F (centres undefined)	10µM*	6.3µM*	-1	-22%	?
O=C(NCCc1ccc(Cl)cc1)C1COc2ccccc2C1 (centres undefined)	/	/	/	-11%	-24%
CCc1nc(N2CCN(C(=S)NCCCOC)CC2)c2c3c(sc2n1)CCCC3	?	-6%	?	16µM*	16µM*
COC(=O)C(C)Oc1ccc(Cl)c(CN2OCC(C)(C)C2=O)c1 (centres undefined)	3%	1%	30	-6%	-17%
Cc1cc(C)c(OCC(=O)Nc2ccccc2N2CCOCC2)c(C)c1	-11%	?	-11	14µM*	22µM*
COc1cccc(CNC(=O)COC(=O)CNC(=O)c2ccc(-c3ccccc3)cc2)c1	-1%	3%	-6	-21%	-27%
COC(=O)c1cnc(Oc2ccc(NC(=O)NC(=O)c3ccccc3Cl)cc2)cc1C(F)(F)F	2%	0%	8	?	4.1µM*
COc1ccccc1OCC(=O)Nc1ccc(S(=O)(=O)N2CCCCCC2)cc1	5%	-7%[9.24 µM]	-4	?	?
c1ccc(-[n+]2nc(Nc3cccc4ccccc34)sc2-c2c3ccccc3cc3ccccc23)cc1	3.7µM*	8.2µM*	-9	?	15µM*
CCOC(=O)C(Cc1ccc(O)cc1)NC(=O)CNC(=O)C1CCCN1C(=O)OC(C)(C)C (centres undefined)	-3%	-3%	-3	-22%	?
CCn1cc(CN(C)C(=O)CSc2nc(-c3ccco3)cc(C(F)(F)F)n2)c(C)n1	-10%	-24%	8	?	23µM*
CC1CC(C)CN(C(=O)c2ccc3ccccc3c2)C1 (centres undefined)	8%	13%	-51*	?	?
Oc1ccccc1-c1cnc2cccnn12	7%	1%	28	16µM*	?
Cc1ccc(-n2c(SCC(=O)NCc3ccco3)nc3sc4c(c3c2=O)CC(C)(C)SC4)cc1	-11%	-10%	22	6%	-13%
CC(C)(C)C(c1nc2ccccc2[nH]1)n1c(-c2cc(Cl)cc(Cl)c2)nc2ccccc21 (centres undefined)	?	?	0	?	16µM*
C[C@@H]1CN(S(=O)C(C)(C)C)[C@@H](CCO)/C1=C\c1ccccc1 (some centres undefined)	12%	7%	15	-23%	?
CC(=O)OCC(=O)[C@@]12N=C(C)O[C@@H]1C[C@H]1[C@@H]3CCC4=CC(=O)C=C[C@]4(C)[C@H]3[C@@H](O)C[C@@]12C	/	/	/	4%	-9%
CNC(=O)c1cc(Oc2ccc(NC(=O)Nc3ccc(Cl)c(C(F)(F)F)c3)cc2)ccn1	?	?	-102*	21µM*	23µM*
